Values joined by “and” are separate entries in the source; they are usually repeats but may differ in a detail not shown here. Equal values may be shown once. About 83,000 compounds went through this panel and 20% of them were active in at least one assay; those are over-represented in the sample as a whole.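 Results are percent growth after 48 hours of single-concentration exposure. 100 means growth as in untreated cells, lower positive values show inhibition; negative values down to -100 show cell death.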 Unmarked numbers belong to inactive results. Active and inactive are the calls of the source. The calls were made as follows: active = growth percent below 10; inactive = the rest.

Common to all, as to experiment: NCI-60 one-dose screen, 48 h (100 = growth as untreated, 0 = no growth, -100 = all killed)
One assay has as its system MOLT-4 leukemia. The settings on record: 10 µM.
The subject of the next assay is SR leukemia. Particulars: 10 µM.
Another assay concerns OVCAR-8 ovarian. The settings on record: 10 µM.
The subject of a further assay is OVCAR-5 ovarian. The settings on record: 10 µM.
The next assay deals with OVCAR-4 ovarian. Particulars: 10 µM.
The test system of another assay is SK-OV-3 ovarian. Particulars: 10 µM.
In a further assay the test system is IGROV1 ovarian. Particulars: 10 µM.
Another assay deals with OVCAR-3 ovarian. Particulars: 10 µM.
For a further assay, the system named is HS 578T breast. Particulars: 10 µM.
For another assay, the system named is NCI/ADR-RES ovarian. The settings on record: 10 µM.
Another assay concerns T-47D breast. Particulars: 10 µM.
In the next assay the test system is MDA-MB-435 melanoma. The settings on record: 10 µM.
The test system of the next assay is SW-620 colon. The settings on record: 10 µM.
Another assay concerns HCT-116 colon. Particulars: 10 µM.
For the next assay, the system named is HCC-2998 colon. The settings on record: 10 µM.
The subject of another assay is KM12 colon. The settings on record: 10 µM.
The subject of the next assay is RPMI-8226 leukemia. The settings on record: 10 µM.
A further assay deals with MCF7 breast. The settings on record: 10 µM unless noted.
Another assay relates to BT-549 breast. Particulars: 10 µM.

Turning to `COc1cc([N+](=O)[O-])c2ncccc2c1[N+](=O)[O-]`, the growth with MOLT-4 leukemia was 26%; with SR leukemia, 25.7%; with OVCAR-8 ovarian, 69.8%; in the assay on OVCAR-5 ovarian, 124%; in the assay on OVCAR-4 ovarian it was 47.5%; with SK-OV-3 ovarian, 91.5%. In addition, the growth with IGROV1 ovarian was 23.1%; in the assay on OVCAR-3 ovarian, 58.1%; with HS 578T breast, 79.4%; in the assay with NCI/ADR-RES ovarian, 81.7%; in the assay on T-47D breast, 50.9%; with MDA-MB-435 melanoma, 44.8%. In addition, the growth in the assay with SW-620 colon is -61.5% (active); in the assay with HCT-116 colon, 14.4%; with HCC-2998 colon, 102%; with KM12 colon, 20.3%.
Take `O=S(=O)(F)c1ccc(Cl)cc1`: the growth with MOLT-4 leukemia is 105%; in the assay with SR leukemia, 107%; with RPMI-8226 leukemia, 97.9%; with OVCAR-8 ovarian it was 102%; with OVCAR-5 ovarian it was 113%; in the assay on OVCAR-4 ovarian, 115%. Moreover, the growth in the assay with SK-OV-3 ovarian is 104%; with IGROV1 ovarian it was 113%; with OVCAR-3 ovarian, 108%; in the assay with NCI/ADR-RES ovarian it was 109%; in the assay on T-47D breast, 105%; with MDA-MB-435 melanoma, 108%. Further, the growth with SW-620 colon was 100%; in the assay with MCF7 breast, 102%; with HCT-116 colon, 106%; with HCC-2998 colon it was 83.2%; in the assay with KM12 colon, 104%.
Regarding `NC(Cc1ccccc1)c1ccccc1` (centres undefined), the growth in the assay on MOLT-4 leukemia was 116% and 94.2%; with SR leukemia it was 99.9% and 93.7%; in the assay with RPMI-8226 leukemia it was 111% and 100%; in the assay with OVCAR-8 ovarian, 104% and 108%; in the assay on OVCAR-5 ovarian, 98.5% and 96.1%; with OVCAR-4 ovarian, 103% and 112%. Further, the growth in the assay with SK-OV-3 ovarian was 101% and 103%; in the assay on IGROV1 ovarian, 107% and 101%; with OVCAR-3 ovarian it was 112% and 118%; in the assay with HS 578T breast, 98.9% and 119%; in the assay on NCI/ADR-RES ovarian, 106% and 102%; in the assay with T-47D breast it was 95.7% and 101%. Further, the growth in the assay with BT-549 breast is 91.1% and 89.4%; with MDA-MB-435 melanoma it was 106% and 102%; in the assay with SW-620 colon, 112% and 104%; with HCT-116 colon it was 99.7% and 98.4%; in the assay with HCC-2998 colon it was 105% and 102%; with KM12 colon, 104% and 110%.
`O=C1C(=O)c2ccccc2-c2ccccc21`: the growth with MOLT-4 leukemia is -26.9% (active); in the assay on SR leukemia it was 0.843% (active); in the assay on RPMI-8226 leukemia, -32.7% (active); in the assay with OVCAR-8 ovarian, -97.6% (active); in the assay on OVCAR-5 ovarian, -63.8% (active); in the assay on OVCAR-4 ovarian, -100% (active). In addition, the growth with SK-OV-3 ovarian was 93.7%; with IGROV1 ovarian, -61.7% (active); with OVCAR-3 ovarian, -91% (active); in the assay on HS 578T breast it was -20.1% (active); in the assay on NCI/ADR-RES ovarian, -41.5% (active); in the assay on T-47D breast it was -50% (active). In addition, the growth is -97.9% (active) in the assay with MDA-MB-435 melanoma; -63.3% (active) in the assay with SW-620 colon; -81.5% (active) in the assay with HCT-116 colon; -35.4% (active) in the assay with HCC-2998 colon; -84.5% (active) in the assay on KM12 colon.
As to `CN(CCCl)c1ccc(/C=C/C2=[N+](C)c3ccccc3C2(C)C)cc1`, the growth in the assay on MOLT-4 leukemia was -13.1% (active); in the assay with SR leukemia it was 12.3%; in the assay on RPMI-8226 leukemia, 10.6%; with OVCAR-8 ovarian, 13.1%; with OVCAR-5 ovarian it was 70.8%; with OVCAR-4 ovarian, 37.6%. Also, the growth in the assay on SK-OV-3 ovarian was -3.38% (active); with IGROV1 ovarian it was 35.1%; in the assay on OVCAR-3 ovarian, -10.6% (active); with HS 578T breast, 60.1%; with NCI/ADR-RES ovarian, 105%; in the assay on T-47D breast, 29.3%. Further, the growth with MDA-MB-435 melanoma was 12%; with SW-620 colon, 19.8%; with MCF7 breast, 14.9%; with HCT-116 colon it was 7.48% (active); with HCC-2998 colon it was 26%; in the assay on KM12 colon it was 12.6%.
With `COc1ccccc1[As]=[As]c1ccccc1OC` (centres undefined), the growth in the assay on MOLT-4 leukemia is -9.7% (active); with SR leukemia, -2.26% (active); in the assay on OVCAR-8 ovarian, -83.1% (active); in the assay on OVCAR-5 ovarian it was -93.2% (active); in the assay on OVCAR-4 ovarian, -85.1% (active); in the assay on SK-OV-3 ovarian, -99.7% (active). Moreover, the growth is -76.9% (active) in the assay with IGROV1 ovarian; -93.3% (active) in the assay on OVCAR-3 ovarian; -11.6% (active) in the assay with HS 578T breast; -72% (active) with NCI/ADR-RES ovarian; -47.2% (active) with T-47D breast; -91.9% (active) in the assay with BT-549 breast. Moreover, the growth with MDA-MB-435 melanoma is -73.2% (active); with SW-620 colon, -66.3% (active); in the assay with MCF7 breast it was -38.3% (active); in the assay with HCT-116 colon it was -71.3% (active); with HCC-2998 colon, -98.2% (active); in the assay on KM12 colon, -81.8% (active).
As for `CC[C@@H](C)[C@@H]1NC(=O)C(NC(=O)C(CC(C)C)N(C)C(=O)C2CCCN2C(=O)C(C)O)C(C)OC(=O)C(Cc2ccc(OC)cc2)N(C)C(=O)C2CCCN2C(=O)C(CC(C)C)NC(=O)C(C)C(=O)C(C(C)C)OC(=O)C[C@H]1O` (some centres undefined), the growth was -15.8% (active) in the assay on MOLT-4 leukemia; 1.46% (active) in the assay with SR leukemia; -27.5% (active) in the assay on RPMI-8226 leukemia; -71.8% (active) in the assay with OVCAR-5 ovarian; -30.8% (active) in the assay on OVCAR-4 ovarian; -38.5% (active) in the assay with SK-OV-3 ovarian. Besides, the growth in the assay with IGROV1 ovarian was -40.4% (active); with OVCAR-3 ovarian, -39.6% (active); in the assay with NCI/ADR-RES ovarian, -43.2% (active); with T-47D breast, -32.5% (active); in the assay with BT-549 breast, -74.2% (active); in the assay on MDA-MB-435 melanoma, -91.8% (active). The growth in the assay with SW-620 colon is -45.5% (active); in the assay with HCT-116 colon, -28.8% (active); in the assay with KM12 colon, -49.8% (active).
